High-throughput results deposited in PubChem by several laboratories.
A selection: hits, their analogues and other compounds. The true share with any hit is near 11%.
Lmaj promast – Leishmania major promastigote growth inhibition; Leishmania major promastigotes, resazurin fluorescence viability; inhibition, % at 10 µM; AID 1063; hit rate 9% among 200,000; in the data active = inhibition above about 50%;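 note: promastigotes grown with compound for 44 hours at 28 °C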
WT yeast gro inh – growth inhibition of WT yeast, mitochondrial fusion screen; AID 1362; inhibition, % at 10 µM; mitochondrial fusion phenotypic screen, WT strain; hit rate 2.1% among 190,000; in the data active = inhibition above about 58%; tested in S. cerevisiae
Insulin prom inh – TRM-6 insulin promoter activity inhibition. hit rate 0.9% among 130,000. inhibition, % at 2 µM. TRM-6 cells (human fetal islet line), insulin promoter-eGFP reporter, imaging; reporter expression induced with tamoxifen;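 active = inhibition above the mean plus 3 SD, with well images judged a real hit on visual review, cut at about 60% in these data, passing the limit was not always enough; inconclusive = inhibition over the cutoff but images rejected on review; inactive = inhibition not above the cutoff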
Insulin prom up – MIN6 insulin promoter up-regulation; AID 1625; MIN6 insulin promoter-GFP reporter, high-content imaging; active compounds read high; z-score at 5 µM; hit rate 0.3% among 190,000;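 active = z-score above 3 at 5 µM with at least 500 cells counted in the well; inconclusive = wells under 500 cells, flagged as cytotoxic or low count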
Autophagy mod – autophagy modulation, high-content screen. MEF GFP-LC3 puncta imaging; test concentration mostly 10 µM. calls only at 10 µM (by protocol). hit rate 0.98% among 190,000. AID 463193;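 active = percentage of spot-positive cells more than 3 SD above its plate mean, without a fluorescence outlier flag or 80% toxicity; inconclusive = no clear call, values can overlap the other calls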;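 note: spot-positive cell cutoff set from DMSO-treated cells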
* marks the source's active call; other numbers are inactive results; i = inactive; ? = inconclusive; · = not tested or not shown; + = active, no number.

SMILES	Lmaj promast	WT yeast gro inh	Insulin prom inh	Insulin prom up	Autophagy mod
O=c1c2ccc([N+](=O)[O-])cc2ncn1CCOc1cccc(Br)c1	28	-3	·	0.51	+
COc1ccc(-c2nnc(Nc3nc4c(OC)cccc4s3)o2)cc1	79*	26	60	0.11	i
CC(C)Cn1nc(NS(=O)(=O)c2ccccc2)c2cc3ccccc3nc21	37	3	8	-0.8	i
Cc1cc(C(=O)N2CCCC(C(=O)c3cc(F)ccc3F)C2)c(C)o1 (stereo not drawn)	0	6	·	-0.22	i
Cc1nc2ccccc2c(=O)n1/N=C/c1ccc2ccccc2c1O	·	·	·	0.37	·
CSc1nc2ccc(NS(=O)(=O)c3cccc(Cl)c3Cl)cc2s1	-6	81*	·	-0.43	i
Cc1cc(C)c(C(=O)/C=C/c2cccs2)c(=O)[nH]1	10	1	·	1.1	i
COCCCN1CN(S(=O)(=O)c2ccc(Cl)cc2)c2nc3ccccc3nc21	59*	0	-19	-0.39	i
Cc1nnc(SCC(=O)Nc2ccccc2NC(=O)CSc2nnc(C)s2)s1	-5	4	31	-0.15	i
CCc1ccc(C(=O)NCc2ccc(Cl)cc2)cc1	-3	7	14	-0.02	i
O=c1c2sccc2nc(SCc2cc(=O)n3cc(Br)ccc3n2)n1Cc1ccccn1	55*	7	36	0.05	i
O=C1/C(=C\c2cccs2)SC(=S)N1C1CCS(=O)(=O)C1 (stereo not drawn)	77*	23	26	·	i
COC(=O)c1ccc(CN2C(=O)NC3(CCC(C)CC3)C2=O)cc1 (stereo not drawn)	-1	1	·	-0.06	i
CCCCN(Cc1ccco1)C(=O)c1cc2c(=O)[nH]c3ccc(C)cc3c2s1	44	42	·	0.27	i
CC(=O)N1N=C(c2ccc(C)cc2)OC1c1ccc(C(C)C)cc1 (stereo not drawn)	-9	69*	-46	-0.03	i
Cc1cc(C(=O)CSc2nnc(-c3cccc(F)c3)n2N)c(C)n1Cc1ccc2c(c1)OCO2	75*	21	·	-0.08	i
O=C(Nc1ccccc1C(=O)NC(Cc1ccc(O)cc1)C(=O)O)c1ccccc1 (stereo not drawn)	36	-7	30	0.4	i
COc1cc(/C=C2\CC/C(=C\c3cc(OC)c(OC)c(OC)c3)C2=O)cc(OC)c1OC	96*	-24	17	-0.26	i
CCc1nnc(NC(=O)CSc2nc3cc4c(cc3cc2CC)OCCO4)s1	-8	6	-11	-0.16	+
Cc1cc(N)nc2nc(C(F)(F)F)nn12	16	-8	i	0.21	i
CC1=C(C(=O)Nc2ccc(C)cc2)C(c2ccco2)NC(=O)N1 (stereo not drawn)	-2	-18	-19	·	i
O=C(CCCCCN1C(=O)c2cccc3cccc(c23)C1=O)NCCO	1	-2	38	0.81	i
COc1cc(/C=C2\CC/C(=C\c3cc(OC)c(O)c(OC)c3)C2=O)cc(OC)c1O	58*	-9	8	?	i
CCCCNC(=S)N1CCN(C(c2ccccc2)c2ccccc2)CC1	28	66*	13	-0.78	i
O=C1CN(C(=O)c2ccc(Br)o2)C(c2ccccc2)c2cc(Br)ccc2N1 (stereo not drawn)	69*	35	·	0.55	i
SMILES	Lmaj promast	WT yeast gro inh	Insulin prom inh	Insulin prom up	Autophagy mod
COc1ccc(CCNC(=O)CN2CCN(c3cccc(Cl)c3)CC2)cc1OC	45	-18	·	-0.82	i
COc1ccc(NC(=S)Nc2cc(S(=O)(=O)N3CCCCC3)ccc2OC)cc1	91*	4	46	-0.05	i
CCN(C(=O)CSc1nnc(C)n1Cc1ccccc1)C1CCS(=O)(=O)C1 (stereo not drawn)	-2	7	·	-0.36	+
CC(C)Cc1nnc(NC(=O)CN2C(=O)c3ccccc3C2=O)s1	-5	-12	·	-0.19	i
Cc1ccccc1NC(=O)c1ccc(-c2ccc(Cl)cc2Cl)o1	39	57	15	·	i
Cc1cccc(N2CCN(C(=O)c3ccc(Cl)c(S(=O)(=O)NCc4ccco4)c3)CC2)c1C	42	74*	·	-0.63	i
O=C(COc1ccccc1)Nc1ccc2[nH]c(=O)[nH]c2c1	90*	-14	·	0.11	i
Cc1ccc(-n2nnnc2CSc2nnc(-c3ccc(O)cc3)o2)cc1	12	-25	·	0.13	i
O=C(c1ccc(Cl)c(S(=O)(=O)N2CCCC2)c1)N1CCN(c2ncccn2)CC1	-2	-4	·	0.44	i
COc1ccccc1C(=O)N/C(=C\c1ccc(Br)cc1)C(=O)NCC(=O)O	57*	-9	8	-0.34	i
C/C(=C/C(=O)N1CCc2ccccc21)C(=O)O	-4	14	-33	1.9	i
CCCCn1nc2cc(C(=O)NCCCCc3ccccc3)ccc2c1OCC	73*	32	·	-0.37	i
Cc1cc(C)c2nc(N3CCC(C(=O)N4CCN(C(=O)c5ccco5)CC4)CC3)sc2c1	5	16	20	0.64	i
COc1ccc(-c2cc(CS(=O)(=O)c3ccccc3)on2)cc1	-3	-13	-76	0.49	i
O=C(NCC1CCCO1)c1nnc(Cc2ccc(F)cc2)o1 (stereo not drawn)	-6	7	-30	0.09	i
COc1ccccc1NC(=O)COC(=O)c1ccc([N+](=O)[O-])s1	9	95*	40	-0.53	i
COc1cccc(N/C(SCc2ccccc2C)=C(/C#N)C(=O)NCc2cccs2)c1	4	10	-106	-0.57	i
COc1ccc(CNC(=O)CN2C(=O)C3C4C=CC(C4)C3C2=O)cc1 (stereo not drawn)	3	-1	-7	-0.09	+
CCOC(=O)C1=C(C)NC2=C(C(=O)CCC2)C1c1cn(Cc2ccc(Cl)cc2Cl)nc1-c1ccccc1 (stereo not drawn)	33	-17	·	0.24	i
Cc1ccccc1CSc1nnc(NC(=O)C2COc3ccccc3O2)s1 (stereo not drawn)	-8	16	·	-0.13	i
O=C(Nc1ccc(F)cc1)NC1(C(=O)NCc2cccs2)CCCCC1	87*	5	·	0.62	i
O=c1[nH]c(-c2ccccc2F)nc2c1sc(=S)n2Cc1ccccc1	3	-8	·	-0.05	+
Cc1cccc(C2Nc3ccccc3C(=O)N2CCc2ccccc2)n1 (stereo not drawn)	4	6	40	2	i
CC(C)(C)C(=O)Cn1ncc(Cl)c(Cl)c1=O	34	2	i	?	+
CC(=O)Nc1nc2ccccc2n1CCOc1ccccc1Cl	99*	18	-200	0.62	i
Brc1cccc(-c2nnc3sc(CN4CCCCC4)cn23)c1	5	8	·	-0.27	i
Cc1ccc(S(=O)(=O)N(Cc2ccc(Cl)cc2)c2ccccc2C(=O)NCc2ccco2)cc1	58*	43	·	-1.3	i
COc1ccc(N(CC(O)Cn2cnc3ccccc32)S(=O)(=O)c2ccc(C)cc2)cc1 (stereo not drawn)	4	-8	-38	·	i
COc1cc(S(=O)(=O)Nc2cc(C)cc(C)c2)ccc1F	9	-1	-6	0.6	i
O=C(O)C1CSC(c2ccccc2)N1C(=O)c1ccco1 (stereo not drawn)	-3	11	74*	-0.61	i
